# Compound activity as filed in PubChem BioAssay.
# LGR2 inh = inhibitors of bursicon-induced LGR2 CRE-luciferase signal, primary screen, cell-based, HEK293, CRE-luciferase reporter, bursicon stimulation; Drosophila bursicon receptor LGR2 (rickets); bursicon-stimulated, 4 h; inhibition, % at 9.99 µM; hit rate 0.35% among 380,000; AID 720647, 2013;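 active means drop in luminescence signal, shown as inhibition above about 50% in the replicate tests, limit read from the data, passing the limit was not always enough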;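 further: agonist challenge used bursicon conditioned medium at about half maximal strength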
# TROY NFkB inh = inhibitors of TROY-driven NF-kB signaling, primary screen, Q293 LMP1-TROYcd cells, NF-kB luciferase, uHTS; Q293 LMP1-TROYcd NF-kB luciferase reporter, 4 h; inhibition, % at 10 µM; hit rate 0.98% among 360,000;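 active means compounds whose plate-normalised and pattern-corrected inhibition of the luciferase reporter signal at the single screening dose is 50% or more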
# TWEAK-Fn14 inh = inhibitors of TWEAK-Fn14 signaling, primary screen, luciferase reporter cells, uHTS | TWEAK-stimulated Fn14 reporter cells, luciferase luminescence, 8 h | inhibition, % at 10 µM | hit rate 2% among 360,000; in the data active means inhibition above about 50%
# LMP1 NFkB inh = EBV LMP1-driven NF-kappaB luciferase reporter inhibitors, primary screen, cell-based, luminescence, single point; hit rate 0.69% among 350,000; LMP1-induced NF-kappaB luciferase reporter cells; AID 504558, 2011; inhibition, % at 12.5 µM; in the data active means inhibition above about 41%;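 further: 0% = neutral control wells and 100% = reference inhibitor control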
# HSP90 refold inh = HSP90 inhibitors, primary screen, cell lysate, luminescence. Rabbit reticulocyte lysate, luciferase refolding luminescence, 3 h. hit rate 0.91% among 290,000. inhibition, % at 5.6 µM. Heat shock protein HSP 90 (rabbit reticulocyte lysate; luciferase refolding);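 active means inhibition above the screen-wide mean plus 3 SD, computed separately per campaign, cut at about 16% in these data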;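 further: 0% = DMSO wells and 100% = 60 µM geldanamycin wells; inhibitors lower the luminescence because luciferase stays unfolded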
# aDG glyco act = activators of alpha-DG glycosylation, primary screen, uHTS, Pro5-aDG cells, AlphaScreen. activation, % at 10 µM. hit rate 0.22% among 360,000. alpha-DG glycosylation AlphaScreen (IIH6); 0% Pro5, 100% B10-LARGE cell signal;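 active means activation of at least 8% versus controls, or a plate z-score of at least 8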;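 further: Pro5 are CHO cells carrying HIG-tagged alpha-DG that lacks glycosylation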
# * marks the source's active call; other numbers are inactive results; · = no result shown. Rows were chosen to be rich in hits. Some 2.6% of all compounds tested hit in one or more screens of this group.
SMILES,LGR2 inh,TROY NFkB inh,TWEAK-Fn14 inh,LMP1 NFkB inh,HSP90 refold inh,aDG glyco act
NC(=O)c1sc2nc3c(c(-c4cccs4)c2c1N)CCCCC3,·,-6.4,76.0*,71.7*,-4.2,0.0
Cc1ccccc1-c1cc(C(=O)Nc2sc(C)c(C)c2C(N)=O)c2ccccc2n1,·,26.3,18.0,4.5,3.2,-0.2
Cc1ccc(S(=O)(=O)N(C)C[C@@H]2Oc3c(NC(=O)CCCCCC(=O)Nc4ccccc4N)cccc3C(=O)N([C@H](C)CO)C[C@@H]2C)cc1,-9.7,·,·,·,·,·
Cc1ccc(NC(=O)c2cc(S(=O)(=O)N3CCOCC3)ccc2F)c(C)c1,·,-20.3,79.7*,-10.3,0.9,0.1
CC(C)c1ccc(C2NC(=O)NC3=C2CCc2ccccc23)cc1 (stereo not drawn),·,54.9*,76.3*,-0.2,-0.1,0.1
CCC1(C)Cc2ccccc2-c2nc(NCCO)n(-c3ccc(C)cc3)c(=O)c21 (stereo not drawn),·,54.2*,42.3,-4.3,5.4,0.1
CCNc1nc(SCC(=O)OC)nc(N2CCOCC2)n1,·,3.4,2.4,8.2,1.6,0.0
COc1ccc(-c2cncnc2-c2ccc(OC)cc2O)cc1,9.8,41.1,69.2*,21.6,-5.2,0.1
O=C(Nc1nc(-c2ccc(S(=O)(=O)N3CCCC3)cc2)cs1)C1COc2ccccc2O1 (stereo not drawn),·,36.7,60.8*,6.2,0.4,-0.2
CCCCc1c(C)c(C#N)c2[nH]c3ccccc3n2c1=O,·,52.5*,9.4,5.8,2.9,-0.1
N/C(=N\OC(=O)c1ccc(Cl)c([N+](=O)[O-])c1)c1ccccn1,7.5,-0.9,2.3,-8.2,5.6,0.5
O=C(O)CCN1C(=O)C2C3c4ccccc4C(c4ccccc43)C2C1=O (stereo not drawn),6.3,6.3,-2.8,50.2*,1.5,-0.1
CCOC(=O)NC(=O)/C(C#N)=N\Nc1cccc(Cl)c1,1.6,55.7*,-0.8,2.8,-3.2,0.0
CCC(=O)N(Cc1cc(=O)[nH]c2ccccc12)c1ccccc1,9.7,-9.1,-11.3,6.0,-1.4,0.0
O=C(CC(F)(F)F)N1C[C@@H]2[C@H](c3ccccc31)[C@@H](CO)N2C(=O)C1CC1,-1.5,·,·,·,·,·
Cc1cc(NC(=O)c2ccccc2NS(=O)(=O)c2c(C)c(C)cc(C)c2C)no1,·,53.4*,37.5,15.8,1.1,0.0
Cc1ccc(CN(C)C[C@H]2OCc3cn(nn3)CCCC(=O)N([C@H](C)CO)C[C@@H]2C)cc1,-10.3,·,·,·,·,·
COCCN1CSC(=S)N(Cc2ccco2)C1,-39.6,12.5,-7.4,44.8*,-1.4,0.0
O=C(NNc1nc2ccccc2s1)Nc1ccccc1,·,45.6,26.6,-25.0,6.3,0.1
Cn1c(=O)c2c(nc(NCc3ccco3)n2CCc2ccccc2)n(C)c1=O,·,8.7,12.6,-0.9,-2.6,0.2
O=C(O)c1ccc(NC(=S)NC(=O)c2ccc3ccccc3c2)cc1,-51.3,-44.5,-2.8,-19.3,-2.4,0.1
CCOC(=O)N1CCc2cc(OC)c(OC)c3c2c1cc1cc(OC)c(OC)cc13,18.3,15.0,54.0*,0.5,·,0.2
COc1ccc(C(=O)Nc2cc(C)on2)c(OC)c1,-49.0,-13.0,20.1,-20.1,2.4,-0.1
COc1cccc(CNc2ccc(C)c(Cl)c2)c1,-27.3,-32.1,-10.0,-0.5,-0.1,0.0
COC(=O)c1sc(NC(=S)NC(=O)c2ccccc2)nc1C,-20.5,52.1*,6.8,-32.8,-4.1,-0.3
SMILES,LGR2 inh,TROY NFkB inh,TWEAK-Fn14 inh,LMP1 NFkB inh,HSP90 refold inh,aDG glyco act
O=C(c1ccco1)N1CCN(C(=O)c2ccco2)C1=S,83.0*,27.2,50.7*,-4.6,·,0.5
Cc1cc(C)nc(SCC(=O)c2cc3ccccc3oc2=O)n1,·,0.2,-3.7,19.1,1.5,-0.3
COc1ccc(CC(=O)OCC(=O)N2CCCc3ccccc32)cc1,-38.7,-12.4,4.0,-9.4,·,0.5
O=C(c1ccc2c(c1)OCO2)N1CC(=O)N2[C@H](CO)[C@@H](c3ccc(C#Cc4ccccc4)cc3)[C@@H]2C1,7.0,·,·,·,·,·
CCOc1ccc(CC(=O)N/N=C/c2cccnc2)cc1OCC,-4.2,6.8,-29.0,-0.9,0.2,0.2
COc1ccc(CNC(=O)Nc2nnc([C@@H]3C[C@H](O)[C@@H](CO)O3)s2)cc1,13.7,5.8,63.5*,·,·,-0.1
CO[C@@H]1CN(C)C(=O)c2cc(NC(=O)NC(C)C)ccc2OC[C@@H](C)N(C(=O)C2CCC2)C[C@@H]1C,8.5,·,·,·,·,·
CN(C)CC(=O)N1[C@H](CO)[C@@H](c2ccccc2)C12CN(C(=O)C1CCCC1)C2,-25.1,·,·,·,·,·
CN(CCOc1ccc(Cl)cc1)C(=O)c1cccc(S(=O)(=O)N2CCN(c3ccc(F)cc3)CC2)c1,·,13.2,63.7*,3.0,·,2.5
COc1ccc(NC(=S)NNc2ccc(S(=O)(=O)Nc3ccccc3C(=O)O)cc2[N+](=O)[O-])cc1,8.1,27.9,8.9,10.4,20.2*,-0.5
O=C(C[C@@H]1CC[C@H](NC(=O)C2CC2)[C@@H](CO)O1)Nc1nccs1,-4.5,·,·,·,·,·
COC(=O)CCCCC1SCC(NC(=O)OC)C1NC(=O)OC (stereo not drawn),·,·,19.1,6.5,4.5,0.0
O=C(CSc1nnc2ccccn12)NNC(=O)c1ccccc1,-17.8,0.0,-9.6,-1.7,6.5,-0.3
COc1c(C(=O)Nc2ccc(Cc3ccncc3)cc2)ccc2ccccc12,-5.8,56.8*,39.0,-5.5,1.6,1.2
O=S(=O)(Nc1ccc(Cl)cc1NS(=O)(=O)c1ccccc1)c1ccccc1,20.7,50.6*,-3.8,0.3,·,0.0
N#Cc1cc2c(nc1SCC(=O)N1CCCCC1)CCCCC2,·,56.1*,40.8,-7.0,11.1,-0.2
Cc1ccc(NCCC(=O)c2cccs2)cc1,-33.3,-16.7,-22.4,-45.7,7.4,0.3
CNC(=O)COC(=O)c1ccccc1C(=O)c1ccc(Cl)c([N+](=O)[O-])c1,102.4*,73.8*,101.0*,7.5,-1.5,-0.1
CCCc1ccc(C(C)NC(=S)NCc2ccc(F)cc2)cc1 (stereo not drawn),10.2,56.2*,24.5,-5.3,-0.5,0.4
CCC(=O)N1[C@H](CO)[C@H](c2ccccc2)C12CN(C(=O)CN1CCOCC1)C2,10.2,·,·,·,·,·
O=C(Cn1ncc(N2CCOCC2)c(Cl)c1=O)c1ccc(Cl)cc1,2.7,-23.3,-8.6,-16.4,-0.6,-0.2
